Common to all, as to test: HT-SELEX; 20 mM HEPES pH 7, 140 mM KCl, 5 mM NaCl, 1 mM K2HPO4, 2 mM MgSO4, 100 uM EGTA, ZnSO4, 0.1% Tween20; room temperature, 1 h; high values mean tight binding
What all share (conditions): protein: ivt; tags: eGFP (N-terminal); dsDNA, one strand shown

The target in one experiment is ZNF721 full-length (Homo sapiens, UniProt Q8TF20-2 1-923). The gist of the method:
(§1)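 A tagged transcription factor, either full-length or its DNA-binding-domain fragment, was made in HEK293 lysate or cell-free extract, immobilised on beads and incubated with a randomized 40-base DNA library for 1 h at room temperature in HEPES/KCl low-stringency buffer containing Tween20. Washed beads were heat-eluted, and the bound DNA was PCR-amplified over successive cycles and Illumina-sequenced at ~3 million 60 bp reads per sample. The binding signal is the relative k-mer count in selected reads, where a higher value means tighter binding.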

A further experiment addresses ZNF721 DBD1 (Homo sapiens, UniProt Q8TF20-2 29-461). The gist of the method: as §1
In a further experiment the target is ZNF721 DBD2 (Homo sapiens, UniProt Q8TF20-2 395-923). The gist of the method: as §1
ZNF721 DBD2, sequence (Q8TF20 383-911): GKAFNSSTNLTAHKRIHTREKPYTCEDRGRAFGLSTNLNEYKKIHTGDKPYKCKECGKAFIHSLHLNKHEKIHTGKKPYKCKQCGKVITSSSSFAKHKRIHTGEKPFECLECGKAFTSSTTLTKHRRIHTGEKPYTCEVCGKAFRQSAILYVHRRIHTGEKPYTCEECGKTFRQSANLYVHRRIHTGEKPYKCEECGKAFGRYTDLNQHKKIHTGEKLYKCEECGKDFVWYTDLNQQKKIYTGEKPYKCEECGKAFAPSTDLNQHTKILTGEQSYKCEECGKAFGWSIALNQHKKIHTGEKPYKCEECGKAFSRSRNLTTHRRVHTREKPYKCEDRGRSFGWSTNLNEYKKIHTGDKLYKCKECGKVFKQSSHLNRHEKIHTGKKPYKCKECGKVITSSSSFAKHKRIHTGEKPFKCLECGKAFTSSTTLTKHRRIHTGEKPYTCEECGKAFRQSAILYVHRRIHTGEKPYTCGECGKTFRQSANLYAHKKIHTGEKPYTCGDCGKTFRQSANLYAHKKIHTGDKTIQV

These results are taken from PMC13541613, “GHT-SELEX demonstrates unexpectedly high intrinsic sequence specificity and complex DNA binding of many human transcription factors”.

ZNF721 DBD1, sequence (Q8TF20 17-449): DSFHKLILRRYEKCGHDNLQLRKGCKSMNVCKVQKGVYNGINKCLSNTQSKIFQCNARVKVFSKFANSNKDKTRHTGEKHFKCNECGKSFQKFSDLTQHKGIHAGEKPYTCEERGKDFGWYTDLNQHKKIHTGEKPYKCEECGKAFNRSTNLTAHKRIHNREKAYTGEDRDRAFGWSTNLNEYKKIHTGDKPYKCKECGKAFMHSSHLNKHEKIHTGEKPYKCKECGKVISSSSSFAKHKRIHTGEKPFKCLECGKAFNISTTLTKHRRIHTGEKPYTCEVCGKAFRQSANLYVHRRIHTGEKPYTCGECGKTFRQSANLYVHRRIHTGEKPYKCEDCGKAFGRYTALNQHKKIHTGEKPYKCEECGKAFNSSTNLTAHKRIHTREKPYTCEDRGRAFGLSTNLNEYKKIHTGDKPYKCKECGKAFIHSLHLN
ZNF721 full-length, sequence (Q8TF20 other isoform, or with tags, fused parts or gaps): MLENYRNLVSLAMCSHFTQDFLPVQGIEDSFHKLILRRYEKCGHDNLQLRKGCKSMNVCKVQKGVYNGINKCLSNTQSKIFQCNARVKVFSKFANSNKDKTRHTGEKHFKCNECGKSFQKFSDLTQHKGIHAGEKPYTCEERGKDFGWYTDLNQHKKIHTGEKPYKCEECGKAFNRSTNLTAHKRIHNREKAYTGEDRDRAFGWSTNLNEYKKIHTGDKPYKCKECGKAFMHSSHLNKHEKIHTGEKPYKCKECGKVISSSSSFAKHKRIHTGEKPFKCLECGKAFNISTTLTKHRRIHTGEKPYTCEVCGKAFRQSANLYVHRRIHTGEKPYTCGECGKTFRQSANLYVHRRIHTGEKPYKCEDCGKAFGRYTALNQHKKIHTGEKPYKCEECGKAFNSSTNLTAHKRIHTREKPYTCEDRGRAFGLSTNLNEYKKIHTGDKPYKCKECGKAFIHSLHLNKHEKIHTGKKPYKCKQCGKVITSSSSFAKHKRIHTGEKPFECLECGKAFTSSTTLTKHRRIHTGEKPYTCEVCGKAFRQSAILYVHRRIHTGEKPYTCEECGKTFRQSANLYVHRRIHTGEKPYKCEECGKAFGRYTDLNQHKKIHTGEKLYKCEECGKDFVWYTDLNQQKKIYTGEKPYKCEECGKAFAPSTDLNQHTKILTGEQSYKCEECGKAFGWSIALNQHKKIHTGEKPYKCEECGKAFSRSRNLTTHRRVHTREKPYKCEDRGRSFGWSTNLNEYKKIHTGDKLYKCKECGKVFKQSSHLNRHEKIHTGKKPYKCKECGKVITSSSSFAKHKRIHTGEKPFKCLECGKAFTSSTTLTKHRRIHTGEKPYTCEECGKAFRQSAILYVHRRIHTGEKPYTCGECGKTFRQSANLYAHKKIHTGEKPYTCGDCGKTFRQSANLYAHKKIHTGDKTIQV

With AAAAAAAGGC, the binding signal came to 0.162 relative 10-mer count with ZNF721 full-length, 0.00225 relative 10-mer count with ZNF721 DBD1 and 0.117 relative 10-mer count in the experiment with ZNF721 DBD2.

Take CCACCCCCCG: the binding signal with ZNF721 full-length is 0.179 relative 10-mer count; in the experiment with ZNF721 DBD1, 0.00628 relative 10-mer count; with ZNF721 DBD2 it was 0.0024 relative 10-mer count.

As to ACCCACCGCC, the binding signal in the experiment with ZNF721 full-length turned out to be 0.114 relative 10-mer count; with ZNF721 DBD1 it was 0.00482 relative 10-mer count; in the experiment with ZNF721 DBD2 it was 0.00455 relative 10-mer count.

In the case of CTCCCCACCC, the binding signal with ZNF721 full-length is 0.198 relative 10-mer count; with ZNF721 DBD1, 0.00936 relative 10-mer count; with ZNF721 DBD2, 0.00395 relative 10-mer count.

Take CGCCCCCGCC: the results for the binding signal in the experiment with ZNF721 full-length, in the experiment with ZNF721 DBD1 and in the experiment with ZNF721 DBD2 were 0.132 relative 10-mer count, 0.00523 relative 10-mer count and 0.00216 relative 10-mer count, respectively.

For GTGGGTGGGA, the results for the binding signal with ZNF721 full-length, with ZNF721 DBD1 and with ZNF721 DBD2 were 0.137 relative 10-mer count, 0.00729 relative 10-mer count and 0.00563 relative 10-mer count, respectively.

Consider CCCACCCTAC, for which the binding signal with ZNF721 full-length was 0.114 relative 10-mer count; with ZNF721 DBD1 it was 0.00748 relative 10-mer count; in the experiment with ZNF721 DBD2, 0.0116 relative 10-mer count.

As for CACCCACCGC, the binding signal in the experiment with ZNF721 full-length was 0.103 relative 10-mer count; in the experiment with ZNF721 DBD1, 0.00463 relative 10-mer count; with ZNF721 DBD2 it was 0.00455 relative 10-mer count.

Take CCACGCCCCC: the binding signal came out at 0.187 relative 10-mer count in the experiment with ZNF721 full-length, 0.00605 relative 10-mer count in the experiment with ZNF721 DBD1 and 0.0024 relative 10-mer count with ZNF721 DBD2.

Turning to CCCACCCCAG, the figures for the binding signal with ZNF721 full-length, in the experiment with ZNF721 DBD1 and with ZNF721 DBD2 were 0.114 relative 10-mer count, 0.00321 relative 10-mer count and 0.00156 relative 10-mer count, respectively.

Regarding CCTCCCCCAC, the binding signal with ZNF721 full-length stood at 0.216 relative 10-mer count; with ZNF721 DBD1, 0.01 relative 10-mer count; with ZNF721 DBD2 it was 0.00767 relative 10-mer count.

Consider CGTCCCCCCC, for which the binding signal with ZNF721 full-length came to 0.126 relative 10-mer count; with ZNF721 DBD1, 0.00619 relative 10-mer count; with ZNF721 DBD2, 0.00108 relative 10-mer count.

For CGCCCTCCCC, the values for the binding signal with ZNF721 full-length, in the experiment with ZNF721 DBD1 and in the experiment with ZNF721 DBD2 were 0.172 relative 10-mer count, 0.0066 relative 10-mer count and 0.00252 relative 10-mer count, respectively.

As for CACCCCCCCC, the binding signal with ZNF721 full-length came out at 0.217 relative 10-mer count; with ZNF721 DBD1, 0.00789 relative 10-mer count; with ZNF721 DBD2, 0.00384 relative 10-mer count.

With AGCATGACCA, the binding signal with ZNF721 full-length came to 0.152 relative 10-mer count; with ZNF721 DBD1 it was 0.00431 relative 10-mer count; with ZNF721 DBD2, 0.236 relative 10-mer count.

As to CACCACCCCA, the values for the binding signal with ZNF721 full-length, with ZNF721 DBD1 and with ZNF721 DBD2 were 0.222 relative 10-mer count, 0.00803 relative 10-mer count and 0.00683 relative 10-mer count, respectively.

In the case of CCACCACGCC, the binding signal with ZNF721 full-length amounted to 0.105 relative 10-mer count; with ZNF721 DBD1, 0.00316 relative 10-mer count; with ZNF721 DBD2, 0.00587 relative 10-mer count.

As to AAACAGCATG, the figures for the binding signal with ZNF721 full-length, with ZNF721 DBD1 and with ZNF721 DBD2 were 0.284 relative 10-mer count, 0.00101 relative 10-mer count and 0.345 relative 10-mer count, respectively.

For GCACCCCACC, the values for the binding signal with ZNF721 full-length, in the experiment with ZNF721 DBD1 and in the experiment with ZNF721 DBD2 were 0.104 relative 10-mer count, 0.00284 relative 10-mer count and 0.00491 relative 10-mer count, respectively.

On to ACCCTCCCAC, for which the figures for the binding signal in the experiment with ZNF721 full-length, with ZNF721 DBD1 and with ZNF721 DBD2 were 0.119 relative 10-mer count, 0.00734 relative 10-mer count and 0.00587 relative 10-mer count, respectively.

On to AGGTGGTGGG, for which the values for the binding signal in the experiment with ZNF721 full-length, in the experiment with ZNF721 DBD1 and in the experiment with ZNF721 DBD2 were 0.113 relative 10-mer count, 0.00601 relative 10-mer count and 0.00587 relative 10-mer count, respectively.

Turning to CCCCCTCCGC, the binding signal with ZNF721 full-length is 0.124 relative 10-mer count; in the experiment with ZNF721 DBD1, 0.00725 relative 10-mer count; with ZNF721 DBD2, 0.00372 relative 10-mer count.

On to ACCCTCCCCA, for which the binding signal is 0.105 relative 10-mer count with ZNF721 full-length, 0.00509 relative 10-mer count with ZNF721 DBD1 and 0.00515 relative 10-mer count in the experiment with ZNF721 DBD2.

Turning to AAAAAAGCTA, the binding signal came to 0.489 relative 10-mer count with ZNF721 full-length, 0.222 relative 10-mer count in the experiment with ZNF721 DBD1 and 0.00276 relative 10-mer count with ZNF721 DBD2.

On to CATACCCAAA, for which the figures for the binding signal with ZNF721 full-length, in the experiment with ZNF721 DBD1 and in the experiment with ZNF721 DBD2 were 0.103 relative 10-mer count, 0.00583 relative 10-mer count and 0.0665 relative 10-mer count, respectively.

CTGCTTTTTC: the figures for the binding signal with ZNF721 full-length, in the experiment with ZNF721 DBD1 and in the experiment with ZNF721 DBD2 were 0.202 relative 10-mer count, 0.00491 relative 10-mer count and 0.196 relative 10-mer count, respectively.

For CAGCCCCCCC, the binding signal was found to be 0.103 relative 10-mer count with ZNF721 full-length, 0.00284 relative 10-mer count with ZNF721 DBD1 and 0.0267 relative 10-mer count with ZNF721 DBD2.

Consider ATCCCCACCC, for which the binding signal with ZNF721 full-length worked out at 0.114 relative 10-mer count; with ZNF721 DBD1 it was 0.00459 relative 10-mer count; in the experiment with ZNF721 DBD2, 0.00515 relative 10-mer count.

Take CACCCCACCG: the binding signal was 0.124 relative 10-mer count with ZNF721 full-length, 0.00459 relative 10-mer count with ZNF721 DBD1 and 0.00372 relative 10-mer count in the experiment with ZNF721 DBD2.

On to AAAGCTGCAC, for which the binding signal stood at 0.11 relative 10-mer count with ZNF721 full-length, 0.0548 relative 10-mer count in the experiment with ZNF721 DBD1 and 0.0024 relative 10-mer count in the experiment with ZNF721 DBD2.
